ELG1 DNA repair: qHTS screen for small molecules that inhibit ELG1-dependent DNA repair in human embryonic kidney (HEK293T) cells expressing luciferase-tagged ELG1; HEK293T ELG1-luciferase reporter, luminescence, 16 h; DNA damage induced by 5-fluorouridine; Potency, µM (series often up to 46.1 µM), without a hit: top-dose activity change, negative = inhibition, usual class: inhibitors; hit rate 2.3% among 330,000; AID 504467, 2011; also: % is scaled to controls: 0 for no effect and ±100 for the full control effect; nearly all actives have a fitted effect of over 55% in size
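Luminescence from the luciferase reporter, measured 30 min after ONE-Glo reagent at room temperature, was the read-out. Beforehand, 2,000 cells per well were exposed for 16 hr at 37 °C to 5-fluorouridine together with compound or vehicle.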
NPC1 prom act: qHTS Assay for NPC1 Promoter Activators. Huh7 NPC1 promoter luciferase reporter, 24 h. Potency, µM (titrated, usually from 9.22 µM), without a hit: at the top dose activation, usual class: activators. hit rate 2.4% among 320,000; also: % of control where 0% means no effect; nearly all actives have a fitted effect of over 60% in size
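Compounds in DMSO were transferred onto Huh7 NPC1-luciferase reporter cells pre-incubated 2 h; after 24 h at 37 °C, Amplite reagent was dispensed and luminescence recorded 10 min later.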
SMN2 splice enh: qHTS Assay for Enhancers of SMN2 Splice Variant Expression; HEK293 SMN2-luciferase splicing reporter, luminescence, 30-36 h; Potency, µM (top dose mostly 46.1 µM), without a hit: top-dose activity change, positive = activation, actives largely listed as activators; AID 1458, 2008; hit rate 2.8% among 210,000; also: % of control where 0% means no effect; nearly all actives have a fitted effect of over 55% in size
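HEK293 cells carry an SMN2 […]–luciferase reporter in which exon 7 inclusion puts luciferase in frame. Cells were plated 10-12 h before compound addition, then incubated 30-36 h at 37C. ONE-Glo luminescence was read; sodium butyrate at 4.5 mM final served as control.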
FLuc counter: qHTS profiling assay for firefly luciferase inhibitor/activator using purifed enzyme and Km concentrations of substrates (counterscreen for miR-21 project) | Luciferin 4-monooxygenase (Photinus pyralis), P08659 | purified FLuc, Km substrates, luminescence inhibition | Potency, µM (doses to about 57.5 µM), for inactives: top-dose activity change, negative = inhibition, hits mostly inhibitors | hit rate 6.9% among 360,000;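 also: plate controls were vehicle for no effect and reference inhibitor for full effect; nearly all actives have a fitted effect of over 55% in size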
Target sequence (P08659 whole entry, looked up): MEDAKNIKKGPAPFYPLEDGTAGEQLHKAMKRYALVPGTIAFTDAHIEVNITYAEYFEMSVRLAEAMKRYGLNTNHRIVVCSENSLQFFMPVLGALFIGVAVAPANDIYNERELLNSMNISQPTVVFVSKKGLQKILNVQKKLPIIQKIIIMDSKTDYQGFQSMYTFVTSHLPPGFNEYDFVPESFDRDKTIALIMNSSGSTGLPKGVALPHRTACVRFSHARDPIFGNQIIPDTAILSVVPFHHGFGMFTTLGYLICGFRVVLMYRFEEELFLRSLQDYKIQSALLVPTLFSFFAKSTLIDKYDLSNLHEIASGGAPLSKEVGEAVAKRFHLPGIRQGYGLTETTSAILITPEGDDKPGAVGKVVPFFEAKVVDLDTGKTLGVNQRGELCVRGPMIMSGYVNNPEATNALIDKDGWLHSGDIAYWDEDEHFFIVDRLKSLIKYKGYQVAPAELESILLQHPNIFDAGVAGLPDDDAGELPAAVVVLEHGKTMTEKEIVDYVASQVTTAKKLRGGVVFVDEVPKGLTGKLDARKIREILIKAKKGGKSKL
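Purified P. pyralis luciferase (10nM final) with 10uM D-luciferin and 10uM ATP (Km levels) in 50mM Tris acetate pH 7.5, 10mM Mg acetate, 0.01% Tween-20, 0.05% BSA; qHTS 6-point titration, ~60 µM downward; luminescence read.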
ELG1 genotoxic: qHTS screen for small molecules that induce genotoxicity in human embryonic kidney (HEK293T) cells expressing luciferase-tagged ELG1; hit rate 1.3% among 330,000; AID 504466, 2011; Potency, µM (highest dose often 46 µM), without a hit: at the highest dose activity change, positive = activation, most hits filed as activators; HEK293T ELG1-luciferase reporter, luminescence, 16 h; also: % of control where 0% means no effect; nearly all actives have a fitted effect of over 60% in size
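Cells (2,000/well) expressing the ELG1-luciferase fusion are dosed by pin tool and kept 16 hr at 37 °C, 5% CO2. Signal comes from ONE-Glo luciferase reagent after 30 min at room temperature.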
Rab9 prom act: qHTS Assay for Rab9 Promoter Activators | Huh7 Rab9 promoter-luciferase reporter, luminescence, 24 h | Potency, µM (doses to about 9.22 µM), without a hit: top-dose activation, negative = inhibition, hits mostly activators | hit rate 2.8% among 320,000; also: % of control where 0% means no effect; nearly all actives have a fitted effect of over 60% in size
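Cell-based reporter: Huh7 stable for Rab9 promoter-driven luciferase, plated in reduced-serum medium with 10% FBS at 1500 cells/well, compound-treated 24 h at 37 °C, luminescence read after 10 min reagent.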
The depositor's hits bear a star; ? = inconclusive; . = not tested or not shown; [ ] = dose if it differs, or a comment. Sampled rows, rich in hits. Any-hit rate of the full collection: about 9.2%. Calls follow the shape of the dose curve; as a rule, active = well fitted curve in the direction sought with a large enough effect; inconclusive = small, poorly fitted or top-dose-only effect, or another doubt; inactive = no such curve, though single readings can be large; an effect the other way counts as inactive or inconclusive. Potency is read from the fitted curve at half-maximal effect.

SMILES	ELG1 DNA repair	NPC1 prom act	SMN2 splice enh	FLuc counter	ELG1 genotoxic	Rab9 prom act
O=S(=O)(Nc1ccc(O)c2ccccc12)c1cccs1	9.2µM*	-6%	.	-20%	-32%	18%
O=C(/C=C/c1ccccc1)Nc1ccc(N2CCCCC2)cc1	?	?	?	?	?	4µM*
COc1ccc(CN2CCn3nc(C(=O)NC4CC4)cc3C2=O)cc1	9%	1%	11%	-1%	3%	-1%
N#C/C(=C/c1ccc(N2CCCCC2)o1)C(=O)Nc1ccc(Cl)cc1	?	2µM*	3.2µM*	0.6µM*	2.3µM*	2.2µM*
CCC(C)[C@H](NC(=O)NCCCOC(C)C)C(=O)OC (stereo partly specified)	?	0%	.	-2%	1%	2%
Cc1ccc(C(=O)CSc2nc(C)cc(SCc3nnc(-c4ccccc4)o3)n2)cc1	-3%	-2%	-11%	0%	9%	-2%
Cc1nc(CC(=O)Nc2cc(Cl)ccc2C)cs1	.	.	-2%	-7%	.	.
COCCn1c(SCC(=O)N2CCc3ccccc3C2)nc2cc(Cl)ccc2c1=O	23µM*	0%	-15%	1%	-15%	1%
COc1cccc(Nc2ccc(N3CCCCC3)cc2)c1OC	?	3.5µM*	.	?	?	2.8µM*
COc1ccc(C(=O)O/N=C(\N)c2ccncc2)cc1OC	?	-1%	17%	-12%	17%	10%
CC(/C=C/c1ccccc1)=N/NC(=O)c1cc([N+](=O)[O-])cc([N+](=O)[O-])c1	-21%	-23%	-80%	2%	15%	-31%
O=c1[nH]c2ccccc2nc1/C=C/c1ccc(O)cc1	?	?	.	6.7µM*	?	3.5µM*
CCCCc1nnc(SC(C)C(=O)Nc2nccs2)n1C (stereo unspecified)	5%	2%	.	5%	1%	-2%
CC(C)c1ccc(S(=O)(=O)c2cnc(SCC(=O)Nc3ccc4c(c3)OCCO4)[nH]c2=O)cc1	.	.	4%	11µM*	.	.
C=CCn1c(C)cc(C(=O)COC(=O)/C=C/c2cccc(OC)c2)c1C	-24%	0%	-1%	?	-3%	1%
CC1CCN(S(=O)(=O)c2ccc3c(ccc(=O)n3CC(=O)Nc3cccc(F)c3)c2)CC1	.	.	.	0%	.	.
CN1CCN([C@@H](c2ccccc2)c2ccc(Cl)cc2)CC1	.	.	-12%[20.6 µM]	.	.	.
CNCC(O)c1cccc(O)c1 (stereo unspecified)	.	.	14%	.	.	.
O=C(COc1ccc(F)cc1)Nc1ccc2nc(SCC(=O)N3CCCC3)sc2c1	.	.	.	-11%	.	.
CCCOC(=O)CSc1nnc(-c2ccc(Cl)cc2Cl)o1	0%	2%	-4%	15µM*	1%	-1%
Cc1ccc(/C=C/C(=O)OCC(=O)c2ccc3c(c2)NC(=O)CO3)o1	12µM*	.	.	.	-4%	.
COc1ccc(C(=O)NC2CCCc3c2cnn3-c2ccc(C)c(C)c2)c(OC)c1OC (stereo unspecified)	18µM*	-2%	.	0%	-6%	-5%
N/C(=N\OC(=O)COc1ccc(Cl)cc1Br)c1cccnc1	?	3.2µM*	-1%	2.7µM*	-11%	4µM*
CN1C(=O)C(CC(=O)O)S/C1=N\N=C\c1ccc(O)cc1O (stereo unspecified)	0%	-14%	.	15µM*	0%	3%

Bioassay records as filed in PubChem BioAssay.
